# Experimental data from PubChem BioAssay (EPA / NIEHS).
# The source holds several records for some structures; these can differ, active in one and inactive in another. Active and inactive are the calls of the source. Rule for the calls: active = hit-call score of the fitted dose curve at least 0.9, where 1 is the maximum; inactive = score below 0.9.
# Assay: BSK_BE3C_SRB: Viability Assessment in the BioMAP Diversity Plus: BE3C Assay (AID 2283028);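 for AC50: fitted both ways so AC50 may mark signal gain or loss versus DMSO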
# Details: primary human bronchial epithelial cells
# Experimental: BSK_BE3C is a cell-based, multiplexed-readout assay that uses bronchial epithelial cell, a human lung primary cell, with measurements taken at 24 hours after chemical dosing in a 96-well plate.BSK_BE3C_SRB is an assay component measured in the BSK_BE3C assay. It measures 0.1% sulforhodamine related to cell death using Sulforhodamine staining technology.Data from the assay component BSK_BE3C_SRB was analyzed into 1 assay endpoint. This assay endpoint, BSK_BE3C_SRB, was analyzed with bidirectional fitting relative to DMSO as the negative control and baseline of activity. Using a type of viability reporter, gain or loss-of-signal activity can be used to understand changes in the signaling. Furthermore, this assay endpoint can be referred to as a primary readout, because this assay has produced multiple assay endpoints where this one serves a signaling function. To generalize the intended target to other relatable targets, this assay endpoint is annotated to the cell morphology intended target family, where the subfamily is cell conformation.
# The levels of cell surface (or secreted, indicated by the prefix "s") biomarker endpoints were measured by ELISA. Overt cytotoxicity to cells in confluent adherent cultures (all systems other than the BT system) was assessed by measuring total protein levels using sulforhodamine B (SRB) staining in parallel cultures at the time of biomarker measurements, indicated as SRB endpoints. For proliferation assays for adherent cell types, individual cell types are cultured at sub-confluence and relative cell numbers quantified by SRB staining at time points optimized for each system (48 h: 3C and CASM3C systems; 72 h: BT and HDF3CGF systems; 96 h: SAg system). SRB was performed by staining cells with 0.1% SRB after fixation with 10% TCA and reading wells at 560 nm.Viability and proliferation of PBMC (T cells) was quantified by Alamar Blue reduction for the SAg and BT systems. For PBMC viability (referred to as PBMC Cytotoxicity within the assay endpoint names), cells were plated (75,000/well in a 96-well plate) and then chemical samples added for 1 h before addition of activators, SEB and TSST-1 (20 ng/mL final concentration each). Cells were incubated for 90 h. Then, Alamar Blue (20 uL/well) (Invitrogen, Cat DAL1100) was added for 6 h, and the plates were read with a fluorescence microplate reader at 546/580 nm (excitation/emission). For PBMC proliferation, cells were plated and activated as above but incubated for only 16 h prior to addition of Alamar Blue. Plates were read after 6 h.
SMILES,outcome,AC50
CSCCC=O,inactive,–
CC1(C)C2=CCCC(C)(C)[C@]23CC[C@H]1C3,inactive,–
Oc1c(Cl)cc(Cl)c(Cl)c1Cc1c(O)c(Cl)cc(Cl)c1Cl,–,5.21 µM (active)
CS(=O)(=O)c1ccc(C2=C(c3ccccc3)C(=O)OC2)cc1,inactive,–
O=C1OC2(c3ccccc31)c1ccc(O)c(Br)c1Oc1c2ccc(O)c1Br,inactive,–
CC1(C)CCC[C@]2(C)[C@H]3CCO[C@]3(C)CC[C@@H]12,inactive,30 µM (active)
C=C(C)[C@H]1CC=C(C)C(=O)C1,inactive,–
CCC(C)c1cc([N+](=O)[O-])cc([N+](=O)[O-])c1OC(=O)OC(C)C (stereo not given),–,29.4 µM (active)
CCOC(=O)C(C#N)=C(c1ccccc1)c1ccccc1,inactive,–
CC(=O)Nc1ccc(C(=O)CCl)cc1,inactive,–
COc1ccc(OC)c(N=Nc2c(O)ccc3ccccc23)c1,–,5.55 µM (active)
CN(C)C(=S)SC(=S)N(C)C,inactive,–
CC(C)(C)CC(C)(C)c1ccc(OCCOCC[N+](C)(C)Cc2ccccc2)cc1,–,8.4 µM (active)
CCCCCC(C=O)=Cc1ccccc1,inactive,–
O=C1c2ccccc2C(=O)c2c(O)ccc(O)c21,inactive,–
O=C(Nc1ccc2c(O)c(N=Nc3ccc(N=Nc4ccc(S(=O)(=O)O)cc4)cc3)c(S(=O)(=O)O)cc2c1)c1ccccc1,inactive,–
CCCCCCC(CO)CCCC (stereo not given),inactive,–
O=C1OC[C@H](Cc2cccc(O)c2)[C@H]1Cc1cccc(O)c1,inactive,–
O=CN1CCOCC1,inactive,–
CS(=O)(=O)OCCCCOS(C)(=O)=O,inactive,–

SMILES,outcome,AC50
Clc1cc(Cl)c(-c2c(Cl)c(Cl)cc(Cl)c2Cl)cc1Cl,inactive,–
CC(C)(N=C=O)c1cccc(C(C)(C)N=C=O)c1,inactive,–
CC(C=O)Cc1ccc(C(C)(C)C)cc1 (stereo not given),inactive,–
C=C(C)C(=O)OCC(CC)(COC(=O)C(=C)C)COC(=O)C(=C)C,inactive,–
c1ccc(CCc2ccccc2)cc1,–,33.2 µM (active)
C1=CC2C3C=CC(C3)C2C1 (stereo not given),inactive,–
CC(CN=Cc1ccccc1O)N=Cc1ccccc1O (stereo not given),inactive,–
COc1cc(Cl)c(OC)cc1N,inactive,–
Cc1cc(CCC(=O)OCCOCCOCCOC(=O)CCc2cc(C)c(O)c(C(C)(C)C)c2)cc(C(C)(C)C)c1O,inactive,–
CCCCOC(=O)CCCCCCCC(=O)OCCCC,inactive,–
c1ccc2cc(Nc3ccc(Nc4ccc5ccccc5c4)cc3)ccc2c1,inactive,–
COc1ccc(CCN2CCC(Nc3nc4ccccc4n3Cc3ccc(F)cc3)CC2)cc1,inactive,–
c1ccc(Oc2ccccc2)cc1,inactive,–
CC(=O)c1c(C)c([N+](=O)[O-])c(C(C)(C)C)c([N+](=O)[O-])c1C,inactive,–
CN(C)C(=O)Nc1ccc(Oc2ccc(Cl)cc2)cc1,inactive,–
CCN(CC)C(=O)N(CC)CC,inactive,–
CCCCN(CCCC)C(=O)N(CCCC)CCCC,–,7.45 µM (active)
C=C(C)C(=O)OCCOCCOCCOCCOC(=O)C(=C)C,inactive,–
CC=Cc1ccc(OCC)c(O)c1,inactive,–
